# Data published in article PMC5540273 (PLoS ONE, 2017).
# Read-outs that look alike come from different tables or passages of the source.
# Legend:
# [1] = tested on: PRKD3; conditions: concentration: 1 μM, replicates: in singlicate; n = 1
# [2] = tested on: PRKG1; conditions: n = 1
# [3] = tested on: PRKG2; conditions: concentration: 1 μM, replicates: in singlicate; n = 1
# [4] = tested on: T1, PRKR; conditions: concentration: 1 μM, replicates: in singlicate; n = 1
# T1 construct: gene EIF2AK2
# [5] = tested on: PRKX; conditions: n = 1
# [6] = tested on: PRP4; conditions: concentration: 1 μM, replicates: in singlicate; n = 1
# [7] = tested on: T2, PYK2; conditions: concentration: 1 μM, replicates: in singlicate; n = 1
# T2 construct: gene PTK2B
# [8] = tested on: QSK; conditions: concentration: 1 μM, replicates: in singlicate; n = 1
# [9] = tested on: RAF1; conditions: concentration: 1 μM, replicates: in singlicate; n = 1
# [10] = tested on: RET; conditions: concentration: 1 μM, replicates: in singlicate; n = 1
# [11] = tested on: RIOK1; conditions: concentration: 1 μM, replicates: in singlicate; n = 1
# [12] = tested on: RIOK2; conditions: concentration: 1 μM, replicates: in singlicate; n = 1
# [13] = tested on: RIOK3; conditions: concentration: 1 μM, replicates: in singlicate; n = 1
# [14] = tested on: RIPK1; conditions: concentration: 1 μM, replicates: in singlicate; n = 1
# [15] = tested on: RIPK2; conditions: concentration: 1 μM, replicates: in singlicate; n = 1
# [16] = tested on: RIPK4; conditions: concentration: 1 μM, replicates: in singlicate; n = 1
# [17] = tested on: RIPK5; conditions: concentration: 1 μM, replicates: in singlicate; n = 1
# [18] = tested on: ROCK1; conditions: concentration: 1 μM, replicates: in singlicate; n = 1
# [19] = tested on: ROCK2; conditions: n = 1
# [20] = tested on: ROS1; conditions: concentration: 1 μM, replicates: in singlicate; n = 1
# [21] = concentration: 1 μM, replicates: in singlicate
# 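Further: KINOMEscan kinase panel screen.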
smiles,measurement,setting,value
COc1cc(Nc2nccc(-c3c(-c4cccc(NC(=O)c5c(F)cccc5F)c4)nn4ccccc34)n2)cc(OC)c1OC [GSK323521],%Inh,[1],42%
same,%Inh,[2]; [21],31%
same,%Inh,[3],0%
same,%Inh,[4],15%
same,%Inh,[5]; [21],22%
same,%Inh,[6],1%
same,%Inh,[7],2%
same,%Inh,[8],3%
same,%Inh,[9],16%
same,%Inh,[10],29%
same,%Inh,[11],34%
same,%Inh,[12],14%
same,%Inh,[13],0%
same,%Inh,[14],93.9%
same,%Inh,[15],79%
same,%Inh,[16],0%
same,%Inh,[17],67%
same,%Inh,[18],0%
same,%Inh,[19]; [21],6%
same,%Inh,[20],0%
COc1cc(Nc2ncc3c(C)nc(-c4cc5ccccc5[nH]4)n3n2)cc(OC)c1OC [GW869516],%Inh,[1],0%
same,%Inh,[2]; [21],0%
same,%Inh,[3],0%
same,%Inh,[4],35%
same,%Inh,[5]; [21],0%
same,%Inh,[6],0%
same,%Inh,[7],36%
same,%Inh,[8],0%
same,%Inh,[9],18%
same,%Inh,[10],45%
same,%Inh,[11],35%
same,%Inh,[12],0%
same,%Inh,[13],23%
same,%Inh,[14],26%
same,%Inh,[15],6%
same,%Inh,[16],0%
same,%Inh,[17],0%
same,%Inh,[18],0%
same,%Inh,[19]; [21],0%
same,%Inh,[20],0%
CCn1c(-c2nonc2N)nc2c(C#CC(C)(C)O)ncc(OCCCCN)c21.O=C(O)C(F)(F)F.O=C(O)C(F)(F)F [GSK507274],%Inh,[1],0%
same,%Inh,[2]; 1 µM,64%
same,%Inh,[3],96%
same,%Inh,[4],0%
same,%Inh,[5]; 1 µM,94.1%
same,%Inh,[6],2%
same,%Inh,[7],0%
same,%Inh,[8],5%
same,%Inh,[9],13%
same,%Inh,[10],1%
same,%Inh,[11],16%
same,%Inh,[12],0%
same,%Inh,[13],0%
same,%Inh,[14],0%
same,%Inh,[15],18%
same,%Inh,[16],0%
same,%Inh,[17],4%
same,%Inh,[18],97.2%
same,%Inh,[19]; 1 µM,95.3%
same,%Inh,[20],0%
Cn1cc(-c2[nH]c3cc(NC(=O)[C@H](N)C4CCCCC4)cc4c3c2C=NNC4=O)cn1,%Inh,[1],0%
same,%Inh,[2]; [21],56%
same,%Inh,[3],96.2%
same,%Inh,[4],67%
same,%Inh,[5]; [21],89%
same,%Inh,[6],68%
same,%Inh,[7],3%
same,%Inh,[8],95.8%
same,%Inh,[9],0%
same,%Inh,[10],100%
same,%Inh,[11],93.7%
same,%Inh,[12],21%
same,%Inh,[13],88%
same,%Inh,[14],0%
same,%Inh,[15],2%
same,%Inh,[16],87%
same,%Inh,[17],25%
same,%Inh,[18],85%
same,%Inh,[19]; [21],91.8%
same,%Inh,[20],37%
Cl.NC(=O)c1cccc(Nc2nccc(Nc3ccc(Oc4c(Cl)cccc4Cl)c(Cl)c3)n2)c1 [GW659009],%Inh,[1],21%
same,%Inh,[2]; [21],0%
same,%Inh,[3],0%
same,%Inh,[4],0%
same,%Inh,[5]; [21],0%
same,%Inh,[6],20%
same,%Inh,[7],0%
same,%Inh,[8],0%
same,%Inh,[9],88%
same,%Inh,[10],0%
same,%Inh,[11],56%
same,%Inh,[12],53%
same,%Inh,[13],51%
same,%Inh,[14],0%
same,%Inh,[15],84%
same,%Inh,[16],0%
same,%Inh,[17],10%
same,%Inh,[18],0%
same,%Inh,[19]; [21],10%
same,%Inh,[20],0%
CN1CCN(Cc2cccc(-c3ccc4c(Nc5ccc(Oc6ccccc6)cc5)ccnc4c3)c2)CC1 [GW578342],%Inh,[1],0%
same,%Inh,[2]; [21],0%
same,%Inh,[3],0%
same,%Inh,[4],0%
same,%Inh,[5]; [21],6%
same,%Inh,[6],27%
same,%Inh,[7],0%
same,%Inh,[8],9%
same,%Inh,[9],0%
same,%Inh,[10],48%
same,%Inh,[11],21%
same,%Inh,[12],0%
same,%Inh,[13],32%
same,%Inh,[14],0%
same,%Inh,[15],98.6%
same,%Inh,[16],0%
same,%Inh,[17],0%
same,%Inh,[18],25%
same,%Inh,[19]; [21],20%
same,%Inh,[20],0%
CC(=O)Nc1nc2cnc(Nc3cc(NC(=O)c4cccc(C5(C#N)CC5)c4Cl)ccc3C)nc2s1,%Inh,[1],0%
same,%Inh,[2]; [21],0%
same,%Inh,[3],0%
same,%Inh,[4],0%
same,%Inh,[5]; [21],19%
same,%Inh,[6],6%
same,%Inh,[7],20%
same,%Inh,[8],0%
same,%Inh,[9],99.2%
same,%Inh,[10],99.6%
same,%Inh,[11],15%
same,%Inh,[12],5%
same,%Inh,[13],3%
same,%Inh,[14],2%
same,%Inh,[15],0%
same,%Inh,[16],0%
same,%Inh,[17],15%
same,%Inh,[18],5%
same,%Inh,[19]; [21],0%
same,%Inh,[20],0%
COc1cccc(C2=C(Nc3ccc(Cl)c(C(=O)O)c3)C(=O)NC2=O)c1 [SB-390769],%Inh,[1],0%
same,%Inh,[2]; [21],0%
same,%Inh,[3],41%
same,%Inh,[4],9%
same,%Inh,[5]; [21],0%
same,%Inh,[6],31%
same,%Inh,[7],0%
same,%Inh,[8],100%
same,%Inh,[9],14%
same,%Inh,[10],11%
same,%Inh,[11],0%
same,%Inh,[12],0%
same,%Inh,[13],5%
same,%Inh,[14],0%
same,%Inh,[15],21%
same,%Inh,[16],7%
same,%Inh,[17],100%
same,%Inh,[18],28%
same,%Inh,[19]; [21],12%
same,%Inh,[20],0%
O=C(Nc1cccc(Oc2ccc3nc(NC(=O)C4CC4)cn3n2)c1)c1ccccc1C(F)(F)F,%Inh,[1],0%
same,%Inh,[2]; [21],0%
same,%Inh,[3],0%
same,%Inh,[4],8%
same,%Inh,[5]; [21],5%
same,%Inh,[6],5%
same,%Inh,[7],6%
same,%Inh,[8],0%
same,%Inh,[9],76%
same,%Inh,[10],99.9%
same,%Inh,[11],64%
same,%Inh,[12],0%
same,%Inh,[13],76%
same,%Inh,[14],15%
same,%Inh,[15],11%
same,%Inh,[16],0%
same,%Inh,[17],0%
same,%Inh,[18],0%
same,%Inh,[19]; [21],0%
same,%Inh,[20],0%
CC(C)c1nc(-c2cccc(NS(=O)(=O)c3c(F)cccc3F)c2F)c(-c2ccnc(Nc3ccc(N4CCOCC4)nc3)n2)s1 [GSK2008607],%Inh,[1],100%
same,%Inh,[2]; [21],0%
same,%Inh,[3],0%
same,%Inh,[4],29%
same,%Inh,[5]; [21],0%
same,%Inh,[6],0%
same,%Inh,[7],3%
same,%Inh,[8],90.5%
same,%Inh,[9],100%
same,%Inh,[10],99.7%
same,%Inh,[11],22%
same,%Inh,[12],0%
same,%Inh,[13],17%
same,%Inh,[14],0%
same,%Inh,[15],96.3%
same,%Inh,[16],15%
same,%Inh,[17],92.6%
same,%Inh,[18],0%
same,%Inh,[19]; [21],0%
same,%Inh,[20],35%
